In the library only some 2.9% were active in any assay of this set; here they are far more common.
PAFAH1B2 inh – PAFAH1B2 (human) inhibition. P68402. recombinant PAFAH1B2, FP-rhodamine activity probe, fluorescence polarization. inhibition, % at 3.39 µM. hit rate 1.2% among 340,000. AID 492953;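 active = inhibition above the mean of all tested compounds plus 3 SD, cut at about 24% in these data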;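 note: 0% = enzyme with DMSO and 100% = wells lacking PAFAH1B2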
Target sequence (P68402 whole entry, looked up): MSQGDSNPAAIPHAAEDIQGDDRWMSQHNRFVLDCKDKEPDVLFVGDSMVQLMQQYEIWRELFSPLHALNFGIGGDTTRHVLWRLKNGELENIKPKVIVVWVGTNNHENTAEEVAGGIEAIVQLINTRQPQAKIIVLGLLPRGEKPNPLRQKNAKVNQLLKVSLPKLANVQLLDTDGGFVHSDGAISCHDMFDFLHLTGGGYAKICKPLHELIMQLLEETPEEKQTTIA
EBNA-1 inhibitor – blocks EBNA-1 binding to DNA | AID 1950 | EBNA-1 DNA binding, fluorescence polarization | inhibition, % at 14.8 µM | hit rate 0.34% among 300,000; in the data active = inhibition above about 28%
ZTA counter – ZTA (EBV) inhibition in EBNA-1 counter-screen. P03206. ZTA-DNA binding, fluorescence polarization. inhibition, % at 11 µM. hit rate 0.15% among 320,000. AID 2234; in the data active = inhibition above about 33%
pPAFAH FP inh – pPAFAH (human) enzyme inhibition; inhibition, % at 3.39 µM; recombinant pPAFAH, FP-rhodamine probe fluorescence polarization; hit rate 1.5% among 330,000;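 active = inhibition above the mean inhibition across the screen plus 3 SD, cut at about 25% in these data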;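 note: inhibitors block binding of the rhodamine activity-based probe so polarization drops; 0% = enzyme with DMSO and 100% = wells lacking pPAFAH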
Target sequence (Q13093 whole entry, looked up): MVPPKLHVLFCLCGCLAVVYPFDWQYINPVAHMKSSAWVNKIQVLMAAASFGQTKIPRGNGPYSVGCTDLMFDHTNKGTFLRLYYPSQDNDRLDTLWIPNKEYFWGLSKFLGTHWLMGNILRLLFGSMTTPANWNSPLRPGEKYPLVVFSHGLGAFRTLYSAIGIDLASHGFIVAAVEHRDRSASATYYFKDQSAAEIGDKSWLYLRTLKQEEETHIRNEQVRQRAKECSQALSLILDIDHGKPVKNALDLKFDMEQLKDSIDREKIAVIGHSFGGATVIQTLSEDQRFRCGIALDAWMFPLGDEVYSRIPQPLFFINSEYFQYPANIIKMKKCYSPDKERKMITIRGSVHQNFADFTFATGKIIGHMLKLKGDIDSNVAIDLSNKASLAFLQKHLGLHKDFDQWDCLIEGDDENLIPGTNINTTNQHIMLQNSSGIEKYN
PAFAH1B3 FP inh – blocks human PAF acetylhydrolase 1B catalytic subunit 3 | recombinant PAFAH1B3, FP-rhodamine probe, fluorescence polarization | hit rate 0.28% among 340,000 | inhibition, % at 3.39 µM;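 active = inhibition above the screen-wide average of all tested compounds plus 3 SD, cut at about 25% in these data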;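 note: 0% = enzyme with DMSO only and 100% = wells lacking PAFAH1B3 protein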
PAFAH2 FP inh – PAFAH2 (human) inhibition | recombinant PAFAH2, FP-rhodamine activity probe, fluorescence polarization | hit rate 0.99% among 340,000 | inhibition, % at 3.39 µM | Q99487;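 active = inhibition above the mean over all tested compounds plus 3 SD, cut at about 30% in these data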;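 note: inhibitors block probe labeling of enzyme so polarization drops; 0% = enzyme with DMSO and 100% = wells lacking PAFAH2 protein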
pPAFAH confirm – confirmation of human plasma PAF acetylhydrolase (pPAFAH) inhibitors. shares compounds with pPAFAH FP inh. recombinant pPAFAH, FP-Rh probe fluorescence polarization. inhibition, % at 3.39 µM. hit rate 72% among 2,300;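 active = mean inhibition of the triplicate above the hit cutoff set for the earlier primary screen, cut at about 25% in these data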;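 note: 0% = enzyme with DMSO and 100% = wells lacking pPAFAH enzyme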
* = called active by the depositor; · = no result shown; ! = a repeat was not active.

SMILES | PAFAH1B2 inh | EBNA-1 inhibitor | ZTA counter | pPAFAH FP inh | PAFAH1B3 FP inh | PAFAH2 FP inh | pPAFAH confirm
O=C(Cn1cnc([N+](=O)[O-])n1)c1ccc(O)c(O)c1 | 2 | 1 | -13 | 56* | 12 | 2 | 20
O=C(NCc1ccc(-c2nc3ccccc3s2)cc1)c1ccc(Br)o1 | -1 | 8 | 3 | 1 | -4 | -9 | ·
O=C(CSc1ccc2nnc(CCNS(=O)(=O)c3ccccc3)n2n1)Nc1nc2ccccc2s1 | -2 | 10 | 7 | 10 | 5 | 5 | ·
O=C(CSc1nc2nn(-c3ccccc3)c(=O)c-2c2n1CCCCC2)Nc1ccc(F)c(F)c1 | 4 | · | · | 10 | 11 | 10 | ·
N[C@@H](Cc1cc(I)c(Oc2cc(I)c(O)c(I)c2)c(I)c1)C(=O)O | · | 11 | 15 | 44* | · | · | 39*
CC(C)(c1ccccc1)c1ccc(OCCCN2CCNCC2)cc1 | 4 | -4 | -20 | 39* | -4 | -9 | 25*
Cc1ccc(C)n1Cc1ccc(C(=O)O)cc1 | 8 | 29* | 85* | 47* | 4 | 22 | 62*
CN1CCN(NC(=O)c2cc(-c3ccc(Cl)s3)nc3ccccc23)CC1 | 3 | 5 | 17 | 1 | 1 | -12 | ·
CC(C)(C)c1cc(C(=O)NCCN2CCCC2)cc(C(C)(C)C)c1 | 4 | 4 | 4 | 4 | 5 | -4 | ·
COc1ccc(Cc2noc(CN3CCCC(OCc4ccccn4)C3)n2)cc1OC (centres undefined) | 4 | 10 | 0 | -4 | -7 | -2 | ·
COc1cc(/C=N/NC(=O)c2cccc(NC(=O)c3ccccc3C)c2)ccc1O | 9 | 7 | -3 | 8 | 14 | -3 | ·
O=C(COC(=O)c1ccc(O)cc1)Nc1ccc(N2CCCCC2)cc1 | 4 | -3 | -9 | 48* | 4 | 60* | 34*
N#CCCN(C(=O)COC(=O)c1ccc(S(=O)(=O)Nc2ccccc2)cc1)c1ccccc1 | -1 | 7 | 8 | 35* | 3 | -2 | 18
O=S(=O)(Nc1ccc(O)c(Sc2nc3ccccc3s2)c1)c1ccc(F)cc1 | 14 | 5 | -29 | 52* | -8 | -3 | 40*
COc1ccc(NS(=O)(=O)c2cccc(C(=O)NCC(c3cccs3)N3CCOCC3)c2)cc1 (centres undefined) | 5 | · | · | 24 | 9 | 5 | ·
CC(C)=CCc1c2c(c(O)c3c(=O)c4c(oc13)-c1cc(O)c(O)cc1OC4C=C(C)C)C=CC(C)(C)O2 (centres undefined) | · | 2 | 5 | 37* | · | · | 52*
O=c1cc(-c2ccc(O)cc2)oc2c(O)c(O)c(O)c(O)c12 | 26* | -8 | -2 | 37* | 52* | 69* | 72*
C/C(=N\NC(=O)Cc1ccc(Cl)cc1)c1ccccc1O | 11 | -4 | 1 | 5 | 5 | 6 | ·
COc1cc(OC)cc(C(=O)OCC(=O)Nc2ccc(N3CCCCC3)cc2)c1 | 0 | 7 | 9 | 1 | 5 | 5 | ·
N[C@@H](Cc1cc(I)c(Oc2ccc(O)c(I)c2)c(I)c1)C(=O)O | 7 | 7 | -13 | 69*! | 3 | 27 | 71*
COCCN=C1Sc2nc3ccc(C)cc3cc2CN1Cc1cccs1 | -2 | -13 | 11 | 40* | 7 | 7 | 60*
NC(=O)[C@@H]1CCCN1C(=O)c1ccc2nc(Cc3cccc(Cl)c3)oc2c1 | 2 | 5 | 0 | 6 | 2 | 6 | ·
COCCN=c1scc(-c2cccs2)n1/N=C/c1ccc(O)c(O)c1O | -7 | 7 | -11 | 44* | -6 | 9 | 75*
Cc1ccc(S(=O)(=O)Nc2c(O)c3ccccc3oc2=O)cc1 | 2 | -7 | -15 | -3 | -4 | 6 | ·
O=C(O)CN1C(=O)/C(=C\c2cc(Br)ccc2OCc2ccc(F)cc2)SC1=S | 13 | 1 | 18 | 51* | 16 | 50* | 63*
SMILES | PAFAH1B2 inh | EBNA-1 inhibitor | ZTA counter | pPAFAH FP inh | PAFAH1B3 FP inh | PAFAH2 FP inh | pPAFAH confirm
O=C(CSc1n[nH]c(=O)[nH]c1=O)NCC1CCCCC1 | 6 | -2 | 2 | 4 | -8 | -2 | ·
CCC1=NN2C(=N)/C(=C/c3cc(C)n(Cc4ccccc4)c3C)C(=O)N=C2S1 | 15 | 1 | -5 | 18 | 1 | -6 | ·
COc1ccc(OC)c(Nc2cc(-c3ccccc3)nc(N)n2)c1 | · | 7 | 10 | 43* | · | · | 37*
O=C(CSc1nnc(-c2ccco2)c(-c2ccco2)n1)c1ccccc1 | 10 | -2 | -1 | 54* | 12 | 33* | 16
O=C(COC(=O)c1ccccc1O)Nc1cccc(S(=O)(=O)N2CCCC2)c1 | 6 | · | 2 | 4 | 2 | 8 | ·
CN(C)CC/C=C1/c2ccccc2COc2ccc(CC(=O)O)cc21 | -2 | 11 | 21 | 60* | -1 | 0 | 4
Cc1ccc(C(=O)NNC(=O)CCCN2C(=O)/C(=C/c3ccccc3Cl)SC2=S)cc1 | 2 | -1 | -20 | 46* | -12 | 3 | 53*
O=C(Nc1ccnn1C1CCN(C(=O)c2cccc(C(F)(F)F)c2)CC1)C1CC1 | 1 | · | · | · | 4 | 4 | ·
Nc1ccc(C(=O)N/N=C\c2cc(N=Nc3cccc4ccccc34)ccc2O)cc1 | 17 | 0 | -20 | 77* | 12 | 6 | 53*
Cc1cc(C2C(C#N)=C(N)OC3=C2C(=O)CCC3)c(C)s1 (centres undefined) | 5 | 11 | -2 | 2 | 11 | -30 | ·
O=C1N(CCCl)c2ccc(Br)cc2C12OCCO2 | 4 | -18 | -14 | -2 | 11 | -8 | ·
COc1cc(NC(=O)c2cc3ccccc3cc2O)c(OC)cc1Cl | 2 | -23 | -4 | 9 | 8 | 6 | ·
CN(c1ccccc1)c1ccc(/C=C(\CCC(=O)O)c2nc3ccccc3s2)cc1[N+](=O)[O-] | 89* | 13 | 1 | 54* | -3 | 32* | 58*
Cc1ccc(C)c(OCc2cc(C(=O)N(C)Cc3nccs3)no2)c1 | 1 | 0 | -12 | 6 | -6 | 1 | ·
Cc1cc(F)ccc1S(=O)(=O)NCC1CC2CCC1C2 (centres undefined) | 16 | -13 | 0 | 2 | 9 | -3 | ·
Cc1cc(/C=C2/C(=O)NN(c3ccccc3)C2=O)c(C)n1-c1cccc(O)c1 | 16 | 0 | 7 | 19 | 7 | 15 | ·
COc1ccc2[nH]c(O)c(N=NC(=O)c3ccc(NS(=O)(=O)c4cccs4)cc3)c2c1 | 21 | · | 3 | 44* | 32* | 23 | 39*
NS(=O)(=O)c1ccc(NC(=O)CSc2nnc(Cc3cccs3)n2-c2ccccc2)cc1 | 0 | 3 | -1 | 6 | 3 | -4 | ·
O=C1NC(=S)/C(=C\c2ccc(-c3ccccc3Cl)o2)S1 | 9 | 5 | 17 | 70* | 24 | 41* | 79*
COc1ccc(S(=O)(=O)N(Cc2ccco2)Cc2cc3ccccc3[nH]c2=O)cc1 | 6 | -5 | 1 | 5 | 1 | 8 | ·
COc1ccc(-n2c(SCC(=O)Nc3nccs3)nc3sc4c(c3c2=O)CCN(C)C4)cc1 | -3 | -6 | -6 | 4 | 8 | 1 | ·
COc1cccc(CNC(=O)c2ccccc2-c2ccccc2C(=O)O)c1 | 6 | -27 | 7 | -2 | 8 | 7 | ·

Assay outcomes (PubChem)
